Laboratory results reported in PubChem BioAssay.

Test: survival rescue of mitochondrial mutant cells in low glucose, primary screen, MELAS cybrids, Rieske KO mouse fibroblasts, CellTiter-Glo (AID 1508586);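 also: test concentration not given here; z relative to plate mean and SD of compound and empty wells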
Conditions: Rieske KO mouse fibroblast survival, CellTiter-Glo 72 h

Compound | z-score
CCc1nc(CNc2cc(C(=O)N[C@H](C)c3ccc(OC)cc3)cc(S(=O)(=O)N(C)C)c2)c(C)[nH]1 | -0.167
Cc1cccc(Nc2ncc(-c3ccccc3)o2)c1 | -0.569
NC(=O)c1cccc(Nc2nccc(Nc3cccc4[nH]ncc34)n2)c1 | -0.0979
CS(=O)(=O)CCNCc1ccoc1-c1ccc2ncnc(Nc3ccc(OCc4ccccc4)cc3)c2c1 | -0.404
NC(=O)c1cc(-c2ccc(F)cc2)cc(-c2ccncc2)c1N | 0.289
CCS(=O)(=O)c1ccc(OC)c(Nc2ncc(-c3cccc(C(C)=O)c3)o2)c1 | -0.327
COc1cc2ncn(-c3cc(OCc4ccccc4Cl)c(C(N)=O)s3)c2cc1OC | -0.32
CC(C)Cn1nc(C(=O)NCc2cccnc2)c2c1CCN(C(=O)c1scc3c1OCCO3)C2 | 5.2
COc1cccc(-n2ncc3c(N/N=C/c4ccc(S(C)(=O)=O)cc4)ncnc32)c1 | -0.0857
Nc1nonc1-c1nc2cnccc2n1C1CC1 | -0.585
CN(C)c1ncc(CN2CCc3c(cc(Cc4ccccc4)c(=O)n3Cc3ccc(F)cc3)C2)s1 | 0.0943
COc1ccccc1C(=O)N1CCN2C(=O)[C@@H]3CSCN3C(=O)[C@H]2C1 | 0.475
NC(=O)c1sc(-n2cnc3ccccc32)cc1OCc1ccccc1Br | -0.437
COC(=O)Nc1nc2ccc(Sc3ccc(NC(=O)Nc4cc(C(F)(F)F)ccc4F)cc3)cc2[nH]1 | -0.32
C[C@H]1NC(=O)NC1=O | -0.336
COc1cc2ncn(-c3cc(OCCc4ccccc4)c(C(N)=O)s3)c2cc1OC | -0.0569
COc1cccc(Nc2nccc(-c3cnn4ncccc34)n2)c1 | 1.18
